This is an account of results in PubChem BioAssay (Tox21).

Results filed as inconclusive are left out. Unmarked numbers belong to inactive results. Activity calls are given as the source filed them. The call rests on the fitted dose curve; in most records, active means well fitted inhibition curve with a large enough effect in the repeat runs; inconclusive means weak or mixed curves; inactive means flat fitted curve, though single readings scatter.
On the % scale 0 is the no-effect control and ±100 the full control effect; potency means the concentration at half of the fitted maximal effect.

The experiment can be described thus: qHTS assay to identify small molecule HDAC inhibitors (AID 1259364). Further: nearly all actives have a fitted effect of over 45% in size. On activity change, negative = inhibition: top concentration of the series differs between compounds. As to conditions: HCT-116 HDAC-Glo I/II luminescence, 2 h; series mostly up to 92.4 µM; activity change, negative = inhibition: at the top concentration. An excerpt:
U.S. Tox21 Program National Center for Advancing Translational Sciences [NCATS] NIH Chemical Genomics Center [NCGC] U.S. Environmental Protection Agency [EPA] National Institutes of Environmental Health Sciences [NIEHS] National Toxicology Program [NTP] U.S. Food and Drug Administration [FDA] Tox21 Assay Overview: Histone deacetylases (HDACs) are a group of epigenetic enzymes that regulate gene expression by histone deacetylation. HDACs are capable of introducing epigenetic modifications and such aberrations contribute to the onset and progression of several human diseases, thus making HDACs a popular therapeutic target. For identifying endogenous class I/II HDAC inhibitors a homogenous, luminogenic HDAC I/II cell based assay was used to measure the relative activity of class I and II HDACs from cells. Wild type HCT-116 cells were used to screen Tox21 libraries for identifying class I/II HDAC inhibitors.
Tox21 Assay Protocol Summary: HCT-116 cells were dispensed at 1,500 per well in 5uL of culture medium into white solid bottom 1536-well plates (Greiner Bio-One, Monroe, NC) using a Multidrop Combi (Thermo Scientific, Waltham, MA) dispenser. The assay plates were incubated at 37 C and 5% CO2 for an overnight, and then 23nL of compounds dissolved in DMSO and positive control were transferred using a Pintool station (Wako, San Diego, CA). The assay plates were incubated at 37C and 5% CO2 for 2hr. After compound treatment, 4uL of HDAC-Glo reagent (Promega Corporation, Madison, WI) was added to each well of the assay plates using Flying Reagent Dispenser (FRD, Aurora Discovery, San Diego, CA) and incubated the assay plates at room temperature for 30min. The luminescence signal was quantified using a ViewLux plate reader (Perkin Elmer, Shelton, CT).
(In general: Quantitative high-throughput screening tests each substance at several concentrations.)
For `C/C(C=O)=C\c1ccccc1`, the Potency is 30 µM (active). As to `O=C(O)CCC(=O)c1ccc(-c2ccccc2)cc1`, the Potency was 13.3 µM (active). `CC[C@H]1OC(=O)[C@H](C)[C@@H](O[C@H]2C[C@@](C)(OC)[C@@H](O)[C@H](C)O2)[C@H](C)[C@@H](O[C@@H]2O[C@H](C)C[C@H](N(C)C)[C@H]2O)[C@](C)(O)C[C@@H](C)CN(C)[C@H](C)[C@@H](O)[C@]1(C)O`: the “activity change, negative = inhibition” value is 1.52% [at 42.5 µM]. As for `CC1=CC[C@@]23C[C@@H]1C(C)(C)[C@@H]2CC[C@H]3C`, the “activity change, negative = inhibition” value is 2.1%. With `O=C1NC(=O)c2cccc3cccc1c23`, the “activity change, negative = inhibition” value was -3.71%. `Cc1c(C2(c3cc(Br)c(O)c(Br)c3C)OS(=O)(=O)c3ccccc32)cc(Br)c(O)c1Br`: the Potency is 4.2 µM (active).

Take `CC(=O)NCCO`: the “activity change, negative = inhibition” value was 9.06%. With `C1=CCC2CC=CC2C1` (stereo not given), the “activity change, negative = inhibition” value was -14.2%.

As to `O[C@@H](CNC[C@H](O)[C@H]1CCc2cc(F)ccc2O1)[C@@H]1CCc2cc(F)ccc2O1`, the “activity change, negative = inhibition” value is -0.947% [at 42.5 µM]. For `CC(C)N=C=NC(C)C`, the “activity change, negative = inhibition” value was -0.75%. Regarding `CCCCCCCCCCCCCCCCCC(=O)OCC(CC)CCCC` (stereo not given), the “activity change, negative = inhibition” value is -2.38%. Still for that read-out and setting: to `Cc1ccc(NC(=O)N(C)C)cc1NC(=O)N(C)C` belongs -13.2%. For `O=[N+]([O-])C1(Br)COCOC1`, the “activity change, negative = inhibition” value was -7.44%. Turning to `ClC1=C(Cl)C1(Cl)Cl`, the “activity change, negative = inhibition” value is -2.08%.

As to `COC(C)(C)OC`, the “activity change, negative = inhibition” value was -0.264%. On to `CCCCC(CC)COS(=O)(=O)O` (stereo not given), for which the “activity change, negative = inhibition” value was -0.461%.

As to `Cc1ccc(Cl)cc1N`, the “activity change, negative = inhibition” value was 17.3%. Turning to `CNC1CCCN(c2c(F)cc3c(=O)c(C(=O)O)cn(C4CC4)c3c2OC)C1` (stereo not given), the “activity change, negative = inhibition” value was 11.8% [at 42.5 µM]. `CC(CO)(CO)C(=O)O`: the “activity change, negative = inhibition” value is -3.46%. Consider `CC(=O)OCC(C)C`, for which the “activity change, negative = inhibition” value was 4.65%.

Take `O=C(Nc1ccc(C(=O)O)c(O)c1)c1ccccc1`: the Potency is 1.68 µM (active). With `CC(C)C(=O)OCCOc1ccccc1`, the “activity change, negative = inhibition” value was -0.0386%. Still for that read-out and setting: to `COc1ccc(C(=O)NCc2ccc(OCCN(C)C)cc2)cc1OC` belongs -3.15% [at 42.5 µM]. As for `O=C(/C=C/c1ccc([N+](=O)[O-])cc1)c1ccccc1`, the Potency was 8.65 µM (active). Take `O=C(O)CO`: the “activity change, negative = inhibition” value is 1.49%. `CCOCCC(=O)OCC`: the “activity change, negative = inhibition” value was -0.979%. As to `CCN(Cc1cccc(S(=O)(=O)O)c1)c1ccc(C(=C2C=CC(=[N+](CC)Cc3cccc(S(=O)(=O)O)c3)C=C2)c2ccc(O)cc2S(=O)(=O)[O-])cc1`, the Potency was 3.71 µM (active).

As for `CCC(C)(C)C(=O)O`, the “activity change, negative = inhibition” value is 1.17%. For `C1CCCCC1`, the “activity change, negative = inhibition” value was 0.831%. As for `CC[C@H]1OC(=O)[C@H](C)[C@@H](O[C@H]2C[C@@](C)(OC)[C@@H](O)[C@H](C)O2)[C@H](C)[C@@H](O[C@@H]2O[C@H](C)C[C@H](N(C)C)[C@H]2O)[C@](C)(O)C[C@@H](C)C(=O)[C@H](C)[C@@H](O)[C@]1(C)O`, the “activity change, negative = inhibition” value was 2.69% [at 42.5 µM]. As to `CC(C)Cc1ccc(CC(=O)O)cc1`, the “activity change, negative = inhibition” value was 0.959% [at 42.5 µM]. As to `CCc1ccc(C)cc1`, the “activity change, negative = inhibition” value was 0.469%. Regarding `CNc1c2c(nn1C)CCCC2`, the “activity change, negative = inhibition” value was -3.31% [at 42.5 µM].

Regarding `CCCCCCCCCCCCCC(=O)OCC(O)CO` (stereo not given), the “activity change, negative = inhibition” value is 4.55%.

For `CCN(CC)c1ccc(C(=C2C=CC(=[N+](CC)CC)C=C2)c2ccc(S(=O)(=O)O)cc2S(=O)(=O)[O-])cc1`, the Potency is 3.86 µM (active).

For `O=c1[nH][nH]c(=O)c2cc([N+](=O)[O-])ccc12`, the “activity change, negative = inhibition” value is 1.16%.

Regarding `CCNc1nc(N)nc(Cl)n1`, the “activity change, negative = inhibition” value was 3.42%. For the compound `COC(=O)c1sccc1S(N)(=O)=O`, the “activity change, negative = inhibition” value was 10.4%. On the same count and under the same terms, next, `CC1CCCO1` (stereo not given): 6.04%; `Cc1ccc(N(CC2=NCCN2)c2cccc(O)c2)cc1`: 2.49% [at 42.5 µM].
